From PubChem BioAssay (EPA / NIEHS) come the findings set out here.

Active and inactive are the calls of the source. How the source made its calls: active means hit-call score of the fitted dose curve at least 0.9, where 1 is the maximum; inactive means score below 0.9.

Read-out in assay [1]: Transforming growth factor beta 1 (TGFb1), TGFB1 (gene 7040)
The assay can be described thus: BSK_KF3CT_TGFb1: BioMAP Diversity Plus: KF3CT Assay for Transforming growth factor beta 1 (TGFb1) Biomarker Activity (AID 2283072). As to conditions: primary human keratinocytes with fibroblasts; actives raise or lower the signal. The method, boiled down: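 Human keratinocyte/foreskin fibroblast co-culture; TGF-b1 measured by ELISA 24 h after dosing, fitted bidirectionally versus DMSO. Cytotoxicity checked in parallel cultures by total protein (SRB staining, 560 nm).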

Read-out in assay [2]: Matrix Metallopeptidase 9 (MMP9), MMP9 (gene 4318)
The assay can be described thus: BSK_KF3CT_MMP9: BioMAP Diversity Plus: KF3CT Assay for Matrix Metallopeptidase 9 (MMP9) Biomarker Activity (AID 2283074). As to conditions: primary human keratinocytes with fibroblasts; actives raise or lower the signal. The method, boiled down: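 Human keratinocyte and foreskin fibroblast co-culture exposed to chemicals for 24 h; MMP9 biomarker measured by ELISA, bidirectional fitting relative to DMSO; cytotoxicity tracked by SRB total protein staining in parallel cultures.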

Read-out in assay [3]: CD40, CD40 (gene 958)
The assay can be described thus: BSK_LPS_CD40: BioMAP Diversity Plus: LPS Assay for CD40 Biomarker Activity (AID 2283076). As to conditions: primary human HUVEC with PBMC; actives raise or lower the signal. The gist of the method: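 ELISA readout of CD40 in HUVEC/PBMC co-culture (BSK_LPS system), 24 h post-dosing; bidirectional curve fit, DMSO baseline; parallel SRB total-protein staining for cytotoxicity.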

Read-out in assay [4]: E-selectin (Homo sapiens) (UniProt P16581)
The assay can be described thus: BSK_LPS_Eselectin: BioMAP Diversity Plus: LPS Assay for Eselectin Biomarker Activity (AID 2283077). As to conditions: primary human HUVEC with PBMC; actives raise or lower the signal. The method, boiled down: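 ELISA readout of E-selectin, 24 h post-dose, HUVEC + PBMC co-culture (LPS system). Gain or loss of signal vs DMSO baseline, bidirectional fit.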

A short description of assay [5]: BSK_LPS_SRB: Viability Assessment in the BioMAP Diversity Plus: LPS Assay (AID 2283079).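 Further: total protein by sulforhodamine B absorbance as a cytotoxicity measure; measured one day after compound addition; fitted in both directions against DMSO so loss or gain of signal counts.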 As to conditions: primary human HUVEC with PBMC. The gist of the method: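 HUVEC + PBMC co-culture, LPS-stimulated; compound 24 h. 10% TCA fix, 0.1% SRB stain, A560. Bidirectional fit vs DMSO.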
Read-out in assay [6]: Interleukin-1 alpha (IL1a), IL1A (gene 3552)
The assay can be described thus: BSK_LPS_IL1a: BioMAP Diversity Plus: LPS Assay for Interleukin-1 alpha (IL1a) Biomarker Activity (AID 2283080). As to conditions: primary human HUVEC with PBMC; actives raise or lower the signal. The gist of the method:
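HUVEC/PBMC co-culture, LPS system; 24 h after dosing; IL-1a by ELISA; gain or loss of signal fitted bidirectionally vs DMSO baseline.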

Read-out in assay [7]: Monocyte Chemoattractant Protein-1 (MCP1), CCL2 (gene 6347)
The assay can be described thus: BSK_LPS_MCP1: BioMAP Diversity Plus: LPS Assay for Monocyte Chemoattractant Protein-1 (MCP1) Biomarker Activity (AID 2283081). As to conditions: primary human HUVEC with PBMC; actives raise or lower the signal. The gist of the method:
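ELISA read-out of MCP-1 after 24 h chemical dosing of a human umbilical vein endothelial cell/peripheral blood mononuclear cell co-culture stimulated with LPS. Gain or loss of signal fitted relative to DMSO controls.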

Assay [8] in a line: BSK_LPS_PGE2: BioMAP Diversity Plus: LPS Assay for Prostaglandin E2 (PGE2) Biomarker Activity (AID 2283082). As to conditions: primary human HUVEC with PBMC; actives raise or lower the signal. The method, boiled down: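 HUVEC plus human PBMC co-culture stimulated with LPS; secreted PGE2 quantified by ELISA 24 h after chemical dosing. Activity fitted bidirectionally against DMSO baseline; parallel SRB staining (0.1% SRB after 10% TCA fixation, 560 nm) flags overt cytotoxicity.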

Read-out in assay [9]: Tissue Factor, F3 (gene 2152)
The assay can be described thus: BSK_LPS_TissueFactor: BioMAP Diversity Plus: LPS Assay for Tissue Factor Biomarker Activity (AID 2283084). As to conditions: primary human HUVEC with PBMC; actives raise or lower the signal. The method, boiled down: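 HUVEC/PBMC co-culture, LPS-activated; CD142 ELISA read 24 h post-dose; bidirectional curve fit vs DMSO negative control.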

Read-out in assay [10]: Tumor necrosis factor (Homo sapiens) (UniProt P01375)
The assay can be described thus: BSK_LPS_TNFa: BioMAP Diversity Plus: LPS Assay for Tumour Necrosis Factor alpha (TNFa) Biomarker Activity (AID 2283085). As to conditions: primary human HUVEC with PBMC; actives raise or lower the signal. The method, boiled down: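 Human umbilical vein endothelial cells co-cultured with PBMC and stimulated with LPS. TNFa was measured by ELISA 24 h after chemical dosing, fitted bidirectionally relative to DMSO.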

Read-out in assay [11]: Vascular cell adhesion molecule 1 (VCAM1), VCAM1 (gene 7412)
The assay can be described thus: BSK_LPS_VCAM1: BioMAP Diversity Plus: LPS Assay for Vascular cell adhesion molecule 1 (VCAM1) Biomarker Activity (AID 2283086). As to conditions: primary human HUVEC with PBMC; actives raise or lower the signal. The gist of the method: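 Human umbilical vein endothelial cells co-cultured with PBMC and stimulated with LPS; VCAM-1 measured by ELISA 24 h after dosing. Bidirectional curve fitting against DMSO baseline; cytotoxicity tracked in parallel by SRB total-protein staining.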

Read-out in the next assay: CD38, CD38 (gene 952)
The assay can be described thus: BSK_SAg_CD38: BioMAP Diversity Plus: SAg Assay for CD38 Biomarker Activity (AID 2283087). As to conditions: primary human HUVEC with PBMC; actives raise or lower the signal. The gist of the method:
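Human HUVEC plus PBMC co-culture stimulated with superantigen; CD38 measured by ELISA 24 h after chemical dosing. Fluorescence read-out, bidirectional fit against DMSO; cytotoxicity tracked in parallel by SRB and Alamar Blue.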

Read-out in assay [12]: CD40, CD40 (gene 958)
The assay can be described thus: BSK_SAg_CD40: BioMAP Diversity Plus: SAg Assay for CD40 Biomarker Activity (AID 2283088). As to conditions: primary human HUVEC with PBMC; actives raise or lower the signal. The gist of the method: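 HUVEC/PBMC co-culture, 24 h post-dose; CD40 by ELISA, fluorescence intensity; bidirectional fit vs DMSO negative control.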

Read-out in a further assay: CD69, CD69 (gene 969)
The assay can be described thus: BSK_SAg_CD69: BioMAP Diversity Plus: SAg Assay for CD69 Biomarker Activity (AID 2283089).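 On AC50: cell surface CD69 protein quantified by ELISA with fluorescence detection.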 As to conditions: primary human HUVEC with PBMC; actives raise or lower the signal. The method, boiled down: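 ELISA, fluorescence read-out: CD69 on human umbilical vein endothelial cell + PBMC co-culture, 24 h post-dosing. Gain or loss of signal fitted bidirectionally against DMSO baseline.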

Read-out in assay [13]: Monocyte Chemoattractant Protein-1 (MCP1), CCL2 (gene 6347)
The assay can be described thus: BSK_SAg_MCP1: BioMAP Diversity Plus: SAg Assay for Monocyte Chemoattractant Protein-1 (MCP1) Biomarker Activity (AID 2283090). As to conditions: primary human HUVEC with PBMC; actives raise or lower the signal. The gist of the method: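 MCP-1 levels in the endothelial–PBMC SAg co-culture were quantified by ELISA at 24 h post-dosing; both increases and decreases versus DMSO scored. Cytotoxicity monitored by SRB total protein in parallel cultures.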

Read-out in assay [14]: E-selectin (Homo sapiens) (UniProt P16581)
The assay can be described thus: BSK_SAg_Eselectin: BioMAP Diversity Plus: SAg Assay for Eselectin Biomarker Activity (AID 2283091). As to conditions: primary human HUVEC with PBMC; actives raise or lower the signal. The method, boiled down: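 E-selectin ELISA readout at 24 h post-dosing in human umbilical vein endothelial cell/PBMC co-culture; gain or loss of signal fitted relative to DMSO baseline.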

Read-out in assay [15]: Interleukin-8 (IL8), CXCL8 (gene 3576)
The assay can be described thus: BSK_LPS_IL8: BioMAP Diversity Plus: LPS Assay for Interleukin-8 (IL8) Biomarker Activity (AID 2283078). As to conditions: primary human HUVEC with PBMC; actives raise or lower the signal. The method, boiled down:
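HUVEC + PBMC co-culture, LPS-activated; test chemicals dosed, IL-8 read by ELISA at 24 h. Bidirectional curve fit vs DMSO baseline (gain or loss of signal).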

Read-out in assay [16]: Macrophage colony-stimulating factor (MCSF), CSF1 (gene 1435)
The assay can be described thus: BSK_LPS_MCSF: BioMAP Diversity Plus: LPS Assay for Macrophage colony-stimulating factor (MCSF) Biomarker Activity (AID 2283083). As to conditions: primary human HUVEC with PBMC; actives raise or lower the signal. The method, boiled down: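 HUVEC + PBMC co-culture (human primary), 24 h post-dose; M-CSF by ELISA; gain/loss of signal fitted bidirectionally vs DMSO baseline.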

Chain of E-selectin (Homo sapiens) (P16581 whole entry, looked up): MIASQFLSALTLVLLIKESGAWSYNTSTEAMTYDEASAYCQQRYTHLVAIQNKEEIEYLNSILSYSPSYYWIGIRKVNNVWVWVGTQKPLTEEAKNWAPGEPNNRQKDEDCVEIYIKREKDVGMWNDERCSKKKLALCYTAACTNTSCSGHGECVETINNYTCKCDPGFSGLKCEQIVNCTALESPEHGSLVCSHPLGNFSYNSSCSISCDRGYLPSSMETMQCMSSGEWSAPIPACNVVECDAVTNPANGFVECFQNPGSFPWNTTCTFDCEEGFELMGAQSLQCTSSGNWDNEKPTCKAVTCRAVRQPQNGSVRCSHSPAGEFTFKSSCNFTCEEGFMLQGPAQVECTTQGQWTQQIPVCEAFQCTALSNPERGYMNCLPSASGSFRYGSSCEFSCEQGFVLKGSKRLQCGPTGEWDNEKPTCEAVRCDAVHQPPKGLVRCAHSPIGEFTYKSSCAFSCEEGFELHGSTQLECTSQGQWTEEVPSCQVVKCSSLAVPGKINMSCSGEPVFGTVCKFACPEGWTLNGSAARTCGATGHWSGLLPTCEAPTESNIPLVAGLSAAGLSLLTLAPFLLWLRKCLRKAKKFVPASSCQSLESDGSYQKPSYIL
Chain of Tumor necrosis factor (Homo sapiens) (P01375 whole entry, looked up): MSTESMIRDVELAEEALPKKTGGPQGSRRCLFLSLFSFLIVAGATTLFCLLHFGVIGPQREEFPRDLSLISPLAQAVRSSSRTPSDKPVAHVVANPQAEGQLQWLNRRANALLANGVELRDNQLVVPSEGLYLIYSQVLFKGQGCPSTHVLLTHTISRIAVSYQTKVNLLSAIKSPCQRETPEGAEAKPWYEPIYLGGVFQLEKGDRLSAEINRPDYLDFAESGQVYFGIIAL

On to `C[C@]12C[C@H](O)[C@H]3[C@@H](CCC4=CC(=O)CC[C@@]43C)[C@@H]1CC[C@@H]2C(=O)CO`, for which the outcome in assay [1] was “inactive”; in assay [2] it was “inactive”; in the assay with CD40, CD40 (gene 958) [3], “inactive”; in assay [4] it was “inactive”; in [5], “inactive”; in assay [6] it was “inactive”. For the same compound, the outcome in assay [7] is “inactive”; in assay [8], “inactive”; in assay [9], “inactive”; in assay [10], “inactive”; in [11], “inactive”; in the assay with CD38, CD38 (gene 952), “inactive”. Moreover, the outcome with CD40, CD40 (gene 958) [12] is “inactive”; with CD69, CD69 (gene 969), “inactive”; in assay [13], “inactive”; in assay [14], “inactive”.
In the case of `O=C(c1ccc(O)cc1O)c1ccc(O)cc1O`, the outcome is “inactive” in assay [1]; “inactive” in assay [2]; “inactive” with CD40, CD40 (gene 958) [3]; “inactive” in [4]; “inactive” in [15]; “inactive” in [5]. Further, the result in [6], in [7], in [8], in [16], in assay [9] and in assay [11] was inactive. Further, the outcome in the assay with CD38, CD38 (gene 952) was “inactive”; with CD40, CD40 (gene 958) [12], “inactive”; with CD69, CD69 (gene 969), “inactive”; in assay [13], “inactive”; in [14] it was “inactive”.
In the case of `CC1(C)C(C=C(Cl)Cl)C1C(=O)OCc1cccc(Oc2ccccc2)c1` (stereo not given), the outcome in assay [1] is “inactive”; in [2] it was “inactive”; in the assay with CD40, CD40 (gene 958) [3] it was “inactive”; in [4] it was “inactive”; in [6], “inactive”; in [7], “inactive”. The outcome is “inactive” in assay [9]; “inactive” in [10]; “inactive” in [11]; “inactive” in the assay with CD38, CD38 (gene 952); “inactive” with CD40, CD40 (gene 958) [12]; “inactive” in assay [13]. The result in [14] was inactive. The concentration at half-maximal activity (AC50) is 6.14 µM (active) in assay [5]; 4.13 µM (active) in [8]; 4.63 µM (active) in assay [16]; 14.7 µM (active) with CD69, CD69 (gene 969).

One may read the AC50 as the concentration giving half of the maximal activity seen.
